Experimental data from PubChem BioAssay (NCI).
This is part of a sample that, as a whole, favours compounds with a hit. Of some 83,000 tested, about 20% had one in any assay.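 Method: cells in 96-well plates; compound added at one concentration; 48 h incubation; percent growth measured; values under 10 scored active.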 The source made the active and inactive calls.

Each compound was assayed on SNB-75 CNS (assay: NCI-60 one-dose screen, 48 h (100 = growth as untreated, 0 = no growth, -100 = all killed)). Details: 10 µM unless noted.
Experimental: Growth inhibition of the SNB-75 human tumor cell line is measured as a screen for anti-cancer activity. Cells are grown in 96 well plates and exposed to the test compound for 48 hours. Compounds are tested at a single concentration, which is 10^-5 M for most compounds. The reported endpoint is percent growth (GI% or GIPRCNT), where numbers from 0 - 100% represent growth inhibition, and numbers from -100% - 0 represent cell death. For example, a value of 40 represents 60% growth inhibition. A value of 0 means no net growth occurred over the course of the experiment. A value of -40 indicates 40% of cells at the beginning of the experiment died by the end of the experiment. A value of -100 means all cells are dead at the end of the experiment.
NCI-60 Human Tumor Cell Lines Screen was performed using the standard one-dose NCI protocol, which is described in more detail at https://dtp.cancer.gov/discovery_development/nci-60/default.htm.
Compounds with GIPRCNT values below 10 were considered active. Activity score was based on GIPRCNT using the following formula: […]
Score is 0 for GIPRCNT values of 100 or above, 50 for GIPRCNT values of 0, and 100 for GIPRCNT values of -100.

| SMILES | growth |
| --- | --- |
| Oc1c(Br)cc(Br)cc1Br.[Cu+2] | 98.7% (inactive) |
| CC[C@H](C)[C@H](NC(=O)Nc1ccccc1)C(=O)N(C)[C@H](C[C@@H](OC(C)=O)c1nc(C(=O)N[C@@H](Cc2ccccc2)C[C@H](C)C(=O)OC)cs1)C(C)C | 5.16% (active) |
| C[CH2][Pb]([CH2]C)([CH2]C)[O]C(=O)COc1ccccc1 | 4.45% (active) |
| CC(=O)O[C@H]1CCC2C3CCC4=C/C(=N/O)CCC4(C)C3CCC21C (stereo not given in full) | 96.4% (inactive) |
| O=C(O)C1[O][Sb][O]C1C(=O)O (stereo not given) | 94.8% (inactive) |
| COP(=S)(OC)Oc1ccc(SC)c(C)c1 | 89.6% (inactive) |
| O=C1NC(=O)C(CN2C(=O)C3(c4ccccc42)[C@H](Cl)C(=O)N3c2ccccc2)C(=O)N1 (stereo not given in full) | 52.7% (inactive) |
| c1ccc(CCN2CCCCC2Cc2ccccc2)cc1 (stereo not given) | 107% (inactive) |
| COc1ccc(/C=C(/C(=O)N2CCCC2)c2cc(OC)c(OC)c(OC)c2)cc1N | -12.2% (active) |
| O=CN1N=C(c2ccc3c(c2)OCO3)CC1c1sc(N(CCCl)CCCl)nc1Cl (stereo not given) | 90.8% (inactive) |
| Cn1cnnc1[S-].[Au+].c1ccc([PH+](c2ccccc2)c2ccccc2)cc1 | -62.3% (active) |
| O=C(O)CNC(=O)c1ccccc1 | 93.7% (inactive) |
| O=C(CCc1ccco1)NC1CCN(CC2(c3ccc(Cl)cc3)CCC2)CC1 | 16% (inactive) |
| Cc1cc(NC(=O)/C=C/c2ccc([N+](=O)[O-])cc2)ccc1S(=O)(=O)F | 106% (inactive) |
| O=C(O)C1(Br)CC12c1ccccc1-c1ccccc12 (stereo not given) | 104% (inactive) |
| O=[N+]([O-])c1cccc([As]=[As]c2cccc([N+](=O)[O-])c2)c1 (stereo not given) | -100% (active) |
| CC1(C)N=C(N)N=C(N)N1c1ccc(OCCCCNC(=O)c2ccc(S(=O)(=O)F)cc2)c(Cl)c1 | 87.7% (inactive) |
| C[C@]12CCc3sc(-c4ccc(Cl)cc4)nc3C1=CC[C@@H]1[C@@H]2CC[C@]2(C)C(=O)CC[C@@H]12 | 58.3% (inactive) |
| O=C(CCF)c1ccc(O)cc1 | 96.9% (inactive) |
| C=CC(O)CN1CC1CC (stereo not given) | 85.1% (inactive) |

| SMILES | growth |
| --- | --- |
| Nc1c(Br)cc2c3c(cccc13)-c1ccccc1-2 | 60.9% (inactive) |
| NCCc1cc(O)c(O)cc1O | 95.9% (inactive) |
| CCCCOC(=O)c1ccccc1C(=O)O.CCCCOC(=O)c1ccccc1C(=O)O.[Cu+2] | 104% (inactive) |
| Cc1ccc2oc(=O)c3c(c2c1)OC(N)=C(C#N)C3c1ccco1 (stereo not given) | 96.2% (inactive) |
| OC1CCCCC1N1CCC(c2ccccc2)CC1 (stereo not given) | 86% (inactive) |
| COc1cc(/C=C\c2cc(OC)c(OC)c(OC)c2)cc(N/C=C\C(=O)c2ccc(OC(F)(F)F)cc2)c1OC | -8.84% (active) |
| C[CH2][Pb]([CH2]C)([CH2]C)[O]C(=O)COC | -4.45% (active) |
| COc1c(O)c2c3c(c1OC)-c1ccccc1CC3N(C)CC2 (stereo not given) | 82.4% (inactive) |
| COC(=O)C1CC2c3ccccc3C1c1ccccc12 (stereo not given) | 94.5% (inactive) |
| O=S(=O)(Cl)c1ccccc1 (tested in a mixture with another compound) | 95.4% (inactive) |
| CC1(C)N=C(N)N=C(N)N1c1ccc(CCCCc2ccc(S(=O)(=O)F)cc2)c(Cl)c1 | 63.2% (inactive) |
| O=CC(Br)C(Br)c1ccccc1 (stereo not given) | 92.6% (inactive) |
| Oc1ccc(Br)cc1CN1CCN(Cc2ccc(Cl)cc2)CC1 | 51.5% (inactive) |
| COc1cc(NCCCCCN=C(N)N)c2ncccc2c1 | 47% (inactive) |
| [Cl][Hg][n]1cnc2c(Cl)c(Cl)c(Cl)cc21 | 104% (inactive) |
| O=C(CC1(O)C(=O)Nc2ccc(F)cc21)c1ccc(C(=O)NCC2CCC3(CC2)OOC2(CCCCC2)OO3)cc1 (stereo not given) | 69.8% (inactive) |
| CCC[CH2][Sn]([CH2]CCC)([CH2]CCC)[O]C(=O)c1ccc(Cl)cc1Cl | -93.2% (active) |
| N#[N+]c1nc2nc(N)[nH]c(=O)c2[nH]1 | 92% (inactive) |
| CC[C@@]1(C2O[C@@H](C3O[C@@](O)(CC)[C@H](C)C[C@@H]3C)C[C@@H]2C)CC[C@H]([C@]2(C)CCC3(C[C@H](O)[C@@H](C)[C@@H]([C@H](C)[C@@H](OC)[C@H](C)C(=O)O)O3)O2)O1 (stereo not given in full) | 16% (inactive) |
| CC(C)(C)N(Cc1ccccc1)N=O | 86.5% (inactive) |
